Shown are actives, neighbours in structure and some others; about 2.4% of the full set was active somewhere.
A3G deaminase = inhibitors of human APOBEC3G DNA deaminase; Q9HC16; recombinant A3G, ssDNA deamination FAM/TAMRA fluorescence; inhibition, % at 20 µM; actives 0.28% (n = 330,000); AID 493012;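 active means inhibition of at least 40% at 20 µM, with no more than 30% in the related APOBEC3A deaminase screen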;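 further: plate controls were DMSO wells with A3G for no effect and wells lacking A3G enzyme for full effect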
Target sequence (Q9HC16 whole entry, looked up): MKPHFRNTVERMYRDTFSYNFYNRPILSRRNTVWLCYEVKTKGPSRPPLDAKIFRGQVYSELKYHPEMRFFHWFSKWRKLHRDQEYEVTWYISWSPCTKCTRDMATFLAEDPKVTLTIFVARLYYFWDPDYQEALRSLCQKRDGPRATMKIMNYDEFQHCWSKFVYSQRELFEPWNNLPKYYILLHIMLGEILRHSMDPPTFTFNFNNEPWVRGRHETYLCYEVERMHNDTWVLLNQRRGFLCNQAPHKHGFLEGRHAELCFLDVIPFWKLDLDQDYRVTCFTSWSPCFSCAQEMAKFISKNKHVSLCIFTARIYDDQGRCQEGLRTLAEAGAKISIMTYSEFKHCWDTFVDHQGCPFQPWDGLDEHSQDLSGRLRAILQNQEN
ADAM10 inh = inhibits human ADAM10; actives 0.62% (n = 370,000); O14672; recombinant ADAM10, EDANS/DABCYL FRET peptide cleavage, 3 h; AID 720582; inhibition, % at 7 µM;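 active means inhibition above a per-campaign cutoff equal to the mean of compounds falling between control-based bounds plus 3 SD, cut at about 20% in these data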;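 further: 0% = DMSO wells while the 100% control is not disclosed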
CendR NRP1 mod = modulators of CendR peptide binding to human neuropilin-1. O14786. FAM-RPARPAR peptide binding to NRP-1, fluorescence polarization. inhibition, % at 25 µM. actives 0.85% (n = 360,000). AID 602438;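 active means inhibition or corrected inhibition above about 18%, plus a signal ratio from 0.5 to 1.5, limit read from the data, passing the limit was not always enough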
APOBEC3A inh = blocks human APOBEC3A ssDNA deamination; actives 0.41% (n = 330,000); recombinant A3A, FAM/TAMRA ssDNA deamination fluorescence; AID 493011; inhibition, % at 20 µM;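 active means at least 40% inhibition at 20 µM here, with at most 30% in a related deaminase screen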;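 further: plate controls were A3A with DMSO for no effect and wells lacking A3A enzyme for full effect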
Target sequence (P31941 whole entry, looked up): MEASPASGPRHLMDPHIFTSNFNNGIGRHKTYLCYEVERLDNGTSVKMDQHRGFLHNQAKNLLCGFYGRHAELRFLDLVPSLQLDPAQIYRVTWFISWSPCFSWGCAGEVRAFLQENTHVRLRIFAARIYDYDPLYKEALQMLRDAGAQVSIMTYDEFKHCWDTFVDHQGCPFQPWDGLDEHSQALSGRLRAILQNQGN
ADAM17 inh = ADAM17 inhibition, QFRET primary screen; P78536; recombinant ADAM17, EDANS/DABCYL FRET peptide cleavage; inhibition, % at 6.95 µM; actives 0.83% (n = 370,000); AID 720648;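 active means inhibition above the mean of compounds lying between control limits plus 3 SD, set per campaign, cut at about 8.5% in these data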;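 further: 0% = DMSO-only wells as the low control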
ADAM10 counter = inhibits human ADAM10 in ADAM17 exosite counter-screen. inhibition, % at 6.95 µM. recombinant ADAM10, EDANS/DABCYL FRET peptide cleavage, 3 h. shares compounds with ADAM17 inh. actives 47% (n = 2,900);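 active means mean inhibition over the triplicate runs exceeds the activity threshold set in the earlier primary screen, cut at about 20% in these data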;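 further: 0% = DMSO wells and 100% = marimastat wells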
ADAM17 confirm = human ADAM17 inhibition, confirmation. shares compounds with ADAM17 inh. recombinant ADAM17, EDANS/DABCYL QFRET peptide cleavage. inhibition, % at 6.95 µM. actives 65% (n = 2,900). AID 743257;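 active means mean inhibition across replicates above the hit cutoff set in the primary screen, cut at about 8.5% in these data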;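 further: 0% = DMSO wells and 100% = marimastat wells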
* = called active by the depositor.

Results for C[C@@H]1COC(=O)[C@@H](CC(=O)OC(C)(C)C)C/C=C\C[C@H](CC(=O)N(CCO)Cc2ccccc2)C(=O)N1 ?
A3G deaminase: -8.2; ADAM10 inh: 3.7; CendR NRP1 mod: 3.0; APOBEC3A inh: -5.2; ADAM17 inh: 1.1

What do the screens show for `CC(C)(C)OC(=O)NCCCC[C@H](NC(=O)c1nc[nH]c1C(=O)NCc1ccccc1)C(=O)OC(C)(C)C`?
A3G deaminase: 2.0; ADAM10 inh: 17.1; CendR NRP1 mod: 13.9; APOBEC3A inh: 1.7; ADAM17 inh: 9.2*; ADAM10 counter: 35.2*; ADAM17 confirm: 19.7*

What do the screens show for `Cc1nn(-c2ccccc2)c2sc(C(=O)N3CCN(C(c4ccccc4)c4ccc(Cl)cc4)CC3)cc12` (centres undefined)?
ADAM10 inh: -6.5; ADAM17 inh: -2.1

What do the screens show for `COc1cccc(C(C)(O)c2nc(-c3csc4ccccc34)cs2)c1` (centres undefined)?
ADAM10 inh: 12.3; CendR NRP1 mod: 2.2; ADAM17 inh: 9.5*; ADAM10 counter: 33.0*; ADAM17 confirm: 16.1*

Results for O=C(NCC(=O)N1CCN(C(c2ccccc2)c2ccccc2)CC1)c1ccccc1Br ?
ADAM10 inh: 14.2; CendR NRP1 mod: 0.0; ADAM17 inh: 12.2*; ADAM10 counter: 20.1*; ADAM17 confirm: 11.9*

What do the screens show for `Cc1ccc(Nc2nc(N)nc(CSC(=S)N3CCN(c4ccccc4)CC3)n2)cc1`?
A3G deaminase: -6.7; ADAM10 inh: -4.1; CendR NRP1 mod: 5.6; APOBEC3A inh: -2.2; ADAM17 inh: 0.8

What do the screens show for `N#Cc1ccc(NC(=O)OC2CCC23CCC(c2ccccc2)CC3)cc1` (centres undefined)?
ADAM10 inh: 13.6; ADAM17 inh: 7.0

Results for CCN(CC)C(=O)C12CC3CC(CC(Cl)(C3)C1)C2 ?
A3G deaminase: -5.8; ADAM10 inh: 7.2; CendR NRP1 mod: 1.8; APOBEC3A inh: 7.2; ADAM17 inh: 0.1

Results for C#CCN1CC(COc2ccccc2)Oc2cccc(Oc3ccc(OC)cc3)c2S1(=O)=O (centres undefined) ?
ADAM10 inh: 0.9; ADAM17 inh: 3.3

Results for C=CCn1c(-c2csc3c2CCC(C)C3)n[nH]c1=S (centres undefined) ?
A3G deaminase: 1.7; ADAM10 inh: 5.7; CendR NRP1 mod: 3.6; APOBEC3A inh: -1.9; ADAM17 inh: 10.7*; ADAM10 counter: 18.1; ADAM17 confirm: 13.1*

What do the screens show for `C[C@H]1CN([C@@H](C)CO)C(=O)Cc2cc(NC(=O)C3CC3)ccc2O[C@H]1CN(C)Cc1ccc(Oc2ccccc2)cc1`?
A3G deaminase: -4.6; ADAM10 inh: 19.4; CendR NRP1 mod: 15.0; APOBEC3A inh: -3.4; ADAM17 inh: 9.3*; ADAM10 counter: 28.8*; ADAM17 confirm: 18.8*

Results for Cn1c(COc2ccccc2)nnc1SCC(=O)Nc1ccccc1-c1ccccc1 ?
ADAM10 inh: -3.5; ADAM17 inh: 4.8

How did CCc1nc(SCc2ccc(OCC(C)C)cc2)n[nH]1 do in these assays?
A3G deaminase: -7.2; ADAM10 inh: 19.9*; CendR NRP1 mod: -0.6; APOBEC3A inh: -8.4; ADAM17 inh: 10.3*; ADAM10 counter: 14.5; ADAM17 confirm: 7.0

What do the screens show for `Oc1ccc(C[C@H]2CNCCN2CCC23CC4CC(CC(C4)C2)C3)cc1`?
A3G deaminase: 0.5; ADAM10 inh: 14.5; CendR NRP1 mod: 7.6; APOBEC3A inh: -2.6; ADAM17 inh: 10.7*; ADAM10 counter: 2.1; ADAM17 confirm: 2.2

What do the screens show for `C[C@@H]1CC=C[C@H]2[C@H]1C(=O)N(Cc1ccccc1)[C@H]2c1ccc2ccccc2c1`?
A3G deaminase: 8.8; ADAM10 inh: 16.9; CendR NRP1 mod: -2.2; APOBEC3A inh: 2.9; ADAM17 inh: 9.4*; ADAM10 counter: 10.4; ADAM17 confirm: 6.0

How did C#CCNC(=O)C[C@@H]1C(=O)N(CCc2ccc(Cl)cc2)C2=CCCCC[C@]21C(=O)OC do in these assays?
ADAM10 inh: 2.1; ADAM17 inh: -1.9

Results for COc1ccc2c(c1)CN1C(=O)N(Cc3ccc(F)cc3)S(=O)(=O)CC21 (centres undefined) ?
ADAM10 inh: -1.6; ADAM17 inh: 4.2

Results for CCCCn1c(-c2csc3c2CCCC3)n[nH]c1=S ?
A3G deaminase: 13.8; ADAM10 inh: 5.6; APOBEC3A inh: -4.5; ADAM17 inh: 12.8*; ADAM10 counter: 9.5; ADAM17 confirm: 4.9

Results for COC(=O)[C@]12CCCCC=C1N(Cc1ccc(OC)cc1)C(=O)[C@@H]2CC(=O)N1CCN(C(=O)c2ccco2)CC1 ?
ADAM10 inh: -0.8; ADAM17 inh: -4.0

Results for C[C@H]1CN=C(N(C)C)N1CCCC1CCCC1 ?
A3G deaminase: 20.5; ADAM10 inh: 2.6; CendR NRP1 mod: 13.8; APOBEC3A inh: 3.5; ADAM17 inh: -0.6

What do the screens show for `COc1cccc(C(=O)Nc2ccc(Cl)c(C(F)(F)F)c2)c1`?
A3G deaminase: -2.3; ADAM10 inh: 18.1; CendR NRP1 mod: -0.1; APOBEC3A inh: 10.7; ADAM17 inh: 10.7*; ADAM10 counter: 8.0; ADAM17 confirm: 3.9

How did S=c1[nH]nc(C2CCCCC2)n1/N=C/C(Cl)=C\c1ccccc1 do in these assays?
A3G deaminase: -6.1; ADAM10 inh: 8.9; CendR NRP1 mod: -22.5; APOBEC3A inh: -2.4; ADAM17 inh: 2.6

Results for CCOCCCNC(=S)NC1CC2CCC(C1)N2Cc1ccccc1 (centres undefined) ?
A3G deaminase: 1.1; ADAM10 inh: -3.3; CendR NRP1 mod: -2.7; APOBEC3A inh: -1.1; ADAM17 inh: 1.6

How did O=C(CCCOC(=O)c1ccc(O)cc1O)c1ccc(Br)cc1 do in these assays?
A3G deaminase: 0.7; ADAM10 inh: 7.8; CendR NRP1 mod: -3.6; APOBEC3A inh: 6.9; ADAM17 inh: 11.4*; ADAM10 counter: 12.5; ADAM17 confirm: 10.0*
